Assay outcomes (PubChem BioAssay)
An excerpt weighted towards active compounds, which were near 1.1% of everything screened.
Pemphigus Ab inh: inhibitors of pemphigus antibody binding to DSG3, primary screen, biochemical, bead-based, flow cytometry, scFv-GFP. Desmoglein-3 (Homo sapiens), P32926. 0.48% of 310,000 active. binding (percent of control), % at 10 µM. DSG3-coupled beads, scFv-anti-DSG3-GFP binding; active compounds read low;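 active means binding more than 3 SD below its plate's average and above zero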;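 further: hits lower antibody fragment binding to DSG3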
NTR1 ag: agonists of human NTR1, primary screen, imaging, U2OS cells, beta-arrestin-GFP, high content; Neurotensin receptor type 1 (Homo sapiens), P30989; NTR1-U2OS beta-arrestin-GFP spot imaging, agonist mode; activation, % at 20 µM; 0.17% of 330,000 active; AID 493036, 2011;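 active means activation at or above 40% of the spot to cytoplasm intensity ratio, with at least 20 cells analyzed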;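 further: 0% = DMSO without peptide and 100% = 100 nM NTR1 peptide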
AI-2 QS modul: Vibrio harveyi AI-2 quorum sensing modulators, primary screen, JMH597 strain, luminescence/OD600 ratio | activity change, % at 7.5 µM | Vibrio harveyi JMH597 AI-2 luminescence/OD600 ratio, 9 h; active compounds read low; strain lacks LuxN and CqsS sensors; 0 = neutral-control median | 0.4% of 300,000 active; in the data active means activity change below about -75%, passing the limit was not always enough;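 further: luminescence divided by OD600 gain over 9 h not by final OD600 alone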
VLA-4 inh: inhibition in human VLA-4 binding assay, primary screen, VLA-4 allosteric modulator project, MLPCN library, flow cytometry, VLA-4 expressing cells. Integrin alpha-4 (Homo sapiens), P13612. ligand binding flow cytometry. inhibition, % (about 7 µM as worked out from the volumes in the protocol). 0.2% of 330,000 active. AID 2557, 2010; in the data active means inhibition above about 50%
VLA-4 mod pick: retest of VLA-4 allosteric modulators, confirmation, cell-based, cherry-picked plates, U937, HUTS-21 LIBS antibody. shares compounds with VLA-4 inh. U937 cells, HUTS-21 LIBS mAb binding, flow cytometry; LDV ligand present at threefold Kd. inhibition, % at 6.7 µM. 2% of 1,300 active. AID 2813, 2010; in the data active means inhibition above about 40%;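 further: 0% = ligand without compound and 100% = no ligand background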
An asterisk follows results filed as active; nt = not tested or not shown.

SMILES	Pemphigus Ab inh	NTR1 ag	AI-2 QS modul	VLA-4 inh	VLA-4 mod pick
CC(C)(C)NS(=O)(=O)c1ccc(CCC(=O)Nc2ccc3c(c2)OCCO3)cc1	97	3	13	13	nt
O=C(COC(=O)c1ccccc1Br)Nc1ccccc1F	104	0	-32	36	8
Cc1ccc(CN2CC(C(=O)N3CCN(c4ccccc4Cl)CC3)CC2=O)cc1 (stereo unspecified)	nt	3	nt	-7	nt
CCN(CC)S(=O)(=O)c1ccc(F)cc1	102	0	7	-7	nt
CCc1ccc([C@@H]2C[C@H]3[C@@H](CN2S(=O)(=O)c2ccc(C)cc2)C(=O)C[C@@H](c2cccc(Cl)c2)N3S(=O)(=O)c2ccc(C)cc2)cc1	98	nt	nt	nt	nt
COc1ccc(S(=O)(=O)N2CCC(C(=O)NN3CCCCC3)CC2)cc1	95	nt	nt	nt	nt
Cc1cc(NS(=O)(=O)c2ccc(NC(=O)Cc3ccc(Cl)c(Cl)c3)cc2)no1	100	0	nt	nt	nt
CCCNC(=O)c1cc(S(=O)(=O)N2CCc3ccccc32)cn1C	107	1	4	0	nt
CCc1ccc(OCc2nnc(SCC(=O)Nc3cccc(C(=O)N4CCOCC4)c3)o2)cc1	101	-1	1	43	5
CCC(=O)c1cn(CC(=O)Nc2ccccc2Cl)c2ccccc12	126	2	1	10	nt
Cc1ccc(/C(O)=C2/C(=O)C(=O)N(CC(=O)O)C2c2ccc([N+](=O)[O-])cc2)cc1 (stereo unspecified)	106	0	nt	64*	5
COCCCNC(=O)CC1C[C@H](C(=O)N(C(C)C)C(C)C)[C@@]2(C)c3[nH]c4ccccc4c3CCN2C1=O (stereo partly specified)	101	-2	nt	-9	nt
Cc1ccc2nc(-c3ccccc3)cc(C(=O)N3CCN(S(=O)(=O)c4c(C)noc4C)CC3)c2c1	95	4	nt	7	-4
COCCn1c(CN2CCN(C(=O)c3ccco3)CC2)nc2c1c(=O)n(C)c(=O)n2C	103	0	30	20	nt
CCC(C)NC(=O)CC(NS(=O)(=O)c1ccc(Cl)cc1)c1ccco1 (stereo unspecified)	104	-1	-2	108*	8
Cc1nc(NS(=O)(=O)c2ccccc2)sc1NC(=O)Nc1ccc(Cl)cc1	97	4	49	2	nt
COc1ccc(CNC(=O)CNS(=O)(=O)c2cccc(C#N)c2)cc1OC	108	nt	22	-8	3
CCN(CC)c1ccc(/C=C(\C#N)C(N)=O)cc1	103	nt	nt	nt	-2
CCc1c(C)c2ccc(OC(C)C(=O)NC(Cc3c[nH]c4ccc(O)cc34)C(=O)O)c(C)c2oc1=O (stereo unspecified)	106	-1	10	52*	11
Cc1cccc(OCCC(=O)Nc2ccc(N3CCOCC3)cc2N2CCOCC2)c1	100	3	nt	50*	3
O=C1C2CC=CCC2C(=O)N1Cc1ccccc1 (stereo unspecified)	99	0	-1	33	nt
Cc1ccsc1/C=N/Nc1cccc(C(=O)O)c1	97	-1	92	0	nt
O=C(CSc1nnc(-c2ccccc2Cl)o1)Oc1ccc(Br)cc1	101	-1	3	91*	9
Cc1ccc(OCCC(=O)OCC(=O)N2CC(=O)Nc3ccccc32)cc1	97	1	nt	-2	nt
COc1ccc(NC(=S)N2CCCC(c3nc4ccc(C)cc4[nH]3)C2)cc1 (stereo unspecified)	94	1	13	7	nt
O=C(COC(=O)CCc1nc2ccccc2c(=O)[nH]1)Nc1ccccc1	110	0	nt	3	nt
O=C(N/N=C/c1ccc(Cl)cc1)c1cc(-c2cccnc2)nc2ccccc12	91	8	2	50*	18
CC12CCC(=O)C=C1CCC1C2C(O)CC2(C)C1CCC2(O)C(=O)CO (stereo unspecified)	85	2	14	6	-184
Cc1ccc(C)c(S(=O)(=O)Nc2ccc(C(N)=O)cc2)c1	96	-1	-2	-5	-6
CCCN1C(=O)C(=O)c2cc(C)ccc21	108	0	nt	17	nt
